Among the data in ChEMBL document CHEMBL1157539, “Thousands of chemical starting points for antimalarial lead identification” (Nature, 2010) are Inhibition values, retold here.

Type in all cases: functional
For assay [1], the system named is Plasmodium falciparum. As to the kind of experiment: GSK_TCMDC: Inhibition of Plasmodium falciparum 3D7 in whole red blood cells, using parasite LDH activity as an index of growth. Test compounds present at 2uM.
The subject of assay [2] is Plasmodium falciparum. As to the kind of experiment: GSK_TCMDC: Inhibition of Plasmodium falciparum Dd2 in whole red blood cells, using parasite LDH activity as an index of growth. Test compounds present at 2uM.
The next assay deals with HepG2. Nature of the assay: GSK_TCMDC: Percent inhibition of human HepG2 cell line. Test compounds present at 10uM.

Take `CN1CCN(c2ccc(Nc3ncc(Cl)c(Nc4cccnc4C(N)=O)n3)cc2)CC1.Cl`: the Inhibition (as a rule, the drop in the measured response relative to a control, in per cent) with Plasmodium falciparum [1] is given as 95%; with Plasmodium falciparum [2], 97%; in the assay with HepG2 it was 99%.

As to `COc1ccc2nc3cc(Cl)ccc3c(NCCc3ccccc3)c2c1.Cl`, the Inhibition in the assay with Plasmodium falciparum [1] is listed as 94%; with Plasmodium falciparum [2], 82%; in the assay with HepG2, 0%.

As for `CC(CN1CCN(C)CC1)C(=O)Nc1ccc(-c2cccc(-c3nc4cc(F)ccc4[nH]3)c2)cc1` (stereo unspecified), the Inhibition in the assay on Plasmodium falciparum [1] is listed as 100%; in the assay with Plasmodium falciparum [2] it was 99%; in the assay with HepG2, 8%.

As for `CC1(C)N=C(N)N=C(N)N1OCc1cc(Cl)c(CON2C(N)=NC(N)=NC2(C)C)cc1Cl`, the Inhibition in the assay with Plasmodium falciparum [1] is 94%; with Plasmodium falciparum [2] it was 77%; in the assay on HepG2, 21%.

Consider `O=C(Nc1cccc(C(F)(F)F)c1)c1cccc(S(=O)(=O)NC2CCCN(CC3CCCCC3)C2)c1.O=C(O)C(F)(F)F` (stereo unspecified), for which the Inhibition with Plasmodium falciparum [1] is reported as 97%; in the assay on Plasmodium falciparum [2], 15%; in the assay on HepG2, 18%.

On to `COc1ccc(N2CCN(CCCCNC(=O)c3ccc(NC(=O)c4cc(C(F)(F)F)cc(C(F)(F)F)c4)cc3)CC2)cc1OC`, for which the Inhibition with Plasmodium falciparum [1] was found to be 100%; with Plasmodium falciparum [2] it was 100%; in the assay on HepG2 it was 9%.

For `CCCCC([C@@H](Cc1ccc2ccccc2c1)C(=O)N[C@H](C(=O)NC)C(C)(C)C)N(O)C=O` (stereo partly specified), the Inhibition with Plasmodium falciparum [1] is listed as 100%; in the assay with Plasmodium falciparum [2], 97%; in the assay with HepG2, 0%.

With `CCOc1ccc(CCC(=O)O)cc1OCC`, the values for the Inhibition in the assay on Plasmodium falciparum [1], in the assay on Plasmodium falciparum [2] and with HepG2 were 94%, 0% and 60%, respectively.

For the compound `COc1cccc(CC(=O)NC2CCN(c3ccnc4cc(Cl)ccc34)C2)c1.O=C(O)C(F)(F)F` (stereo unspecified), the Inhibition in the assay on Plasmodium falciparum [1] worked out at 100%; with Plasmodium falciparum [2] it was 85%; in the assay with HepG2, 9%.

Turning to `COc1cc2nc(N3CCC(CNC(=O)c4ccc(-c5ccc(Cl)cc5)cc4)CC3)nc(N)c2cc1OC`, the values for the Inhibition with Plasmodium falciparum [1], with Plasmodium falciparum [2] and with HepG2 were 100%, 100% and 99%, respectively.

For `COc1cc(-n2cnc3cc(-c4ccc(Cl)cc4)sc3c2=O)ccc1OCCN1CCC(c2cccc(NC(C)=O)c2)CC1.O=C(O)/C=C\C(=O)O`, the results for the Inhibition in the assay with Plasmodium falciparum [1], with Plasmodium falciparum [2] and in the assay on HepG2 were 99%, 80% and 61%, respectively.

On to `Cc1cc(NC(=O)c2ccsc2)ccc1OC1CCN(Cc2ccc(F)cc2)CC1.O=C(O)C(F)(F)F`, for which the Inhibition stood at 83% in the assay on Plasmodium falciparum [1], 47% with Plasmodium falciparum [2] and 9% in the assay on HepG2.

Take `O=C(/C=C/c1ccc(Cl)c(Cl)c1)NCCCCCN1CCC(NC(=O)Nc2ccc(C(F)(F)F)cc2)CC1`: the results for the Inhibition in the assay on Plasmodium falciparum [1], with Plasmodium falciparum [2] and in the assay with HepG2 were 94%, 34% and 58%, respectively.

`Cl.N=C(N)Nc1nc(-c2ccc(NC(=N)N3CCC[C@H]3CN3CCCC3)cc2)cs1`: the Inhibition in the assay on Plasmodium falciparum [1] is 82%; with Plasmodium falciparum [2], 66%; in the assay with HepG2, 6%.

`O=[N+]([O-])c1nc(Br)n(Cc2ccc(Cl)cc2)n1`: the Inhibition is 96% in the assay with Plasmodium falciparum [1], 95% in the assay on Plasmodium falciparum [2] and 0% in the assay with HepG2.

For the compound `O=C(O)C(F)(F)F.c1ccc(CCNCc2ccc(-c3ccc(CNc4ccc5ncccc5c4)cc3)cc2)cc1`, the Inhibition is on record as 96% with Plasmodium falciparum [1], 27% with Plasmodium falciparum [2] and 36% in the assay with HepG2.

Regarding `CCOc1ccccc1CON1C(N)=NC(N)=NC1(C)C`, the Inhibition in the assay with Plasmodium falciparum [1] is on record as 90%; in the assay on Plasmodium falciparum [2], 1%; in the assay with HepG2 it was 66%.

Regarding `Clc1cc(Nc2ncnc3sc(C#C[C@H]4CCCN4)cc23)ccc1OCc1cccnc1Cl.O=C(O)C(F)(F)F`, the Inhibition in the assay with Plasmodium falciparum [1] is 100%; in the assay with Plasmodium falciparum [2], 93%; in the assay on HepG2, 9%.

`CCCNC(=O)CN1CN(c2ccccc2)C2(CCN(C(=O)c3ccc(C(C)(C)C)cc3)CC2)C1=O`: the Inhibition is recorded as 99% in the assay on Plasmodium falciparum [1], 98% in the assay on Plasmodium falciparum [2] and 0% in the assay on HepG2.

On to `O=C(CCc1nc2c(cnn2-c2ccccc2)c(=O)[nH]1)NC1CCSc2ccccc21` (stereo unspecified), for which the Inhibition was 95% in the assay on Plasmodium falciparum [1], 52% in the assay with Plasmodium falciparum [2] and 10% with HepG2.

As for `CCOC(=O)c1ccc(NC(=O)Nc2cccc(-c3cccc(-c4nc5cc(F)ccc5[nH]4)c3)c2)cc1`, the figures for the Inhibition in the assay with Plasmodium falciparum [1], in the assay with Plasmodium falciparum [2] and in the assay on HepG2 were 100%, 100% and 85%, respectively.

In the case of `N#Cc1ccc(C=NNc2nc3ccccc3[nH]2)cc1`, the Inhibition with Plasmodium falciparum [1] came to 100%; in the assay with Plasmodium falciparum [2] it was 71%; in the assay with HepG2, 0%.

On to `COc1ccc2ncc(C#N)c(CCN3C[C@H](CNCc4ccccc4)[C@H](O)C3)c2n1.Cl`, for which the Inhibition was found to be 91% with Plasmodium falciparum [1], 24% with Plasmodium falciparum [2] and 3% in the assay with HepG2.

Turning to `O=C(Nc1cc(C(F)(F)F)cc(C(F)(F)F)c1)c1cc(C(F)(F)F)cc(C(F)(F)F)c1`, the Inhibition amounted to 100% in the assay on Plasmodium falciparum [1], 86% in the assay on Plasmodium falciparum [2] and 21% with HepG2.

Regarding `CC(=O)c1c(Cc2ccccc2Cl)c[nH]c1C`, the Inhibition in the assay with Plasmodium falciparum [1] turned out to be 95%; with Plasmodium falciparum [2] it was 53%; in the assay with HepG2, 0%.

Consider `CCN(CC)CCN(Cc1ccc(-c2ccc(C(F)(F)F)cc2)nc1)C(=O)Cn1c(SCc2ccc(F)cc2)nc(=O)c2sccc21.O=C(O)C(O)C(O)C(=O)O`, for which the Inhibition is reported as 96% in the assay with Plasmodium falciparum [1], 66% with Plasmodium falciparum [2] and 43% in the assay on HepG2.

With `Cc1noc(C)c1-c1cccc(CNCc2ccc(-c3cccc(-c4nc5cc(F)ccc5[nH]4)c3)cc2)c1.O=C(O)C(F)(F)F`, the values for the Inhibition with Plasmodium falciparum [1], with Plasmodium falciparum [2] and with HepG2 were 100%, 84% and 37%, respectively.
